About 14,000 (4.5%) of roughly 310,000 compounds showed an effect of 50% or more. Effects have a minus sign here. The entries come from a sample that favours strong results as a whole.
What follows are molecules tested against human ether-à-go-go-related gene (hERG) potassium channel (human, UniProt Q12809) (assay: primary screen, population patch clamp on CHO cells stably expressing hERG; higher = less effect of the substance).
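Further: peak tail current of the secondary pulse compared with the same well before compound.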

human ether-à-go-go-related gene (hERG) potassium channel, sequence (Q12809 whole entry, looked up): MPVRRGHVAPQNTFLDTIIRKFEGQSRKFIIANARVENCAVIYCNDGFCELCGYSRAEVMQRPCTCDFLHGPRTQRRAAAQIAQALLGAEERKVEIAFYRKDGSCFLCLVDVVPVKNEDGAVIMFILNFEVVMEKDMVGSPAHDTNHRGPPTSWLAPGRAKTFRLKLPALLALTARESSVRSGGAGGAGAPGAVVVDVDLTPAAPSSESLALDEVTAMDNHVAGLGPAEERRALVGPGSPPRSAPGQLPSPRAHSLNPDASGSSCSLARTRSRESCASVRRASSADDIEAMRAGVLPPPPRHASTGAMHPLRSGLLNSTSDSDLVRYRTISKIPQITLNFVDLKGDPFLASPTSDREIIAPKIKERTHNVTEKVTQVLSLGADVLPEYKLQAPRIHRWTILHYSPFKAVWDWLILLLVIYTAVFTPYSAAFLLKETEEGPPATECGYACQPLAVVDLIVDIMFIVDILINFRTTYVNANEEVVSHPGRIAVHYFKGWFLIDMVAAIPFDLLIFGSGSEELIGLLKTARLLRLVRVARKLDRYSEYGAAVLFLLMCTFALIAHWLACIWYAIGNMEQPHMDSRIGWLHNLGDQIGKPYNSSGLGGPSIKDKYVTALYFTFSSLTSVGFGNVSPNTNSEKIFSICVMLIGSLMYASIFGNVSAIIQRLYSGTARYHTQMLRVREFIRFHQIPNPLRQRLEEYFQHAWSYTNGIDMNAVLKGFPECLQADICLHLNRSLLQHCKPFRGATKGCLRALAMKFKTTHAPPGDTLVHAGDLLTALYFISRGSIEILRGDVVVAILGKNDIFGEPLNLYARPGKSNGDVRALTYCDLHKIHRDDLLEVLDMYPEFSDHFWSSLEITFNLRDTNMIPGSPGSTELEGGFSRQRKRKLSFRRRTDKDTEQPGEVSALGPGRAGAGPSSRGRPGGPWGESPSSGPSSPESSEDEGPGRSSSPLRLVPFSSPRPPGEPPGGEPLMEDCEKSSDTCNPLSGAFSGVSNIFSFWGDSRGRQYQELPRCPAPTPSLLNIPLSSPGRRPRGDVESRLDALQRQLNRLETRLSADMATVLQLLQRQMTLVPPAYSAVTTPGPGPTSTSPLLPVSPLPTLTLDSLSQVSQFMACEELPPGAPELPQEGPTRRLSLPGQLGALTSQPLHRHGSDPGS

SMILES | hERG current change (%, negative = inhibition) at 10uM [%]
O=C(c1cccn2c(=O)c3cc(Br)ccc3nc12)N1CCC2(CC1)OCCO2 | -37
Cc1cc(Cl)ccc1OCCCC(=O)NCc1ccncc1 | -44.4
OC(c1cc(-c2ccc(Cl)cc2)nc2ccccc12)C1CCCCN1 (stereo not shown) | -52.6
CC1CCN(CC(=O)Nc2ccccc2C#N)CC1 | 3.06
CCN(CC(=O)Nc1ccc(NC(C)=O)cc1)C(=O)c1oc2ccccc2c1C | -20.2
Cc1nn2c(COc3ccc(NC(=O)c4ccccc4)cc3)nnc2c2ccccc12 | 4.38
CC(=O)c1ccc(Oc2ncnc(N)c2[N+](=O)[O-])cc1 | 12.4
Cc1noc(C)c1COC(=O)/C=C/c1ccc(Cl)cc1 | 0.131
O=C(NCCc1ccccc1Cl)c1cc(COc2ccc(F)cc2F)on1 | 7.59
Cc1ccc(C(=O)N/C(=C\c2ccccc2)C(=O)NCCN2CCOCC2)cc1 | -62.4
COc1cccc(NC(=O)C(Sc2nc3ccccc3c(=O)n2CC(C)C)c2ccccc2)c1 (stereo not shown) | 11.8
CCC(C)[C@H](NC(=O)Nc1ccc(S(N)(=O)=O)cc1)C(=O)OC (stereo partly shown) | 13.1
CCOc1ccc(-c2cc(C(=O)NN3CCN(C)CC3)c3cc(Cl)ccc3n2)cc1 | 22.5
NC(=O)/C(=C/c1ccco1)NC(=O)/C=C/c1ccccc1 | -5.56
COc1ccc(NC(=O)COC(=O)c2c3c(nc4ccccc24)CCCC3)cc1Cl | 9.73
Cc1cc(=O)n2nc(N3CCCC(C(=O)NCc4ccc(Cl)cc4)C3)sc2n1 (stereo not shown) | -71.7
O=C(Nc1cc(C(=O)N2CCOCC2)ccc1N1CCCC1)c1cccs1 | -75.9
O=c1[nH]c(=O)n(-c2ccc(F)cc2)c(O)c1/C=C1\C=Nc2ccccc21 | 6.63
CC1CCCN(S(=O)(=O)c2ccc3c(c2)c(=O)nc2ccc(Cl)cn23)C1 (stereo not shown) | -10.5
CCc1ccc(NC(=O)C(=O)N/N=C(\C)CC(=O)NCCOC)cc1 | -2.99
O=[N+]([O-])c1ccc(C2=NN(CCO)C(=Nc3ccc(OC(F)(F)F)cc3)SC2)cc1 | -13.5
CN(Cc1ccccc1)Cc1nc2c(c(=O)n(C)c(=O)n2C)n1Cc1ccc(F)cc1 | -55.6
Cc1ccccc1OCC(=O)Nc1ccc(N2CCN(C(=O)C(C)C)CC2)c(Cl)c1 | -31.2
CCOC(=O)CCNC(=O)N1CCC(CCOc2ccccc2)(C(=O)OCC)CC1 | -16.1
CN1C(=O)c2ccccc2Sc2ccc(NC(=O)NC3CC3)cc21 | -11

SMILES | hERG current change (%, negative = inhibition) at 10uM [%]
CCn1ncc(S(=O)(=O)N2CCN(c3cccc(OC)c3)CC2)c1C | 5.68
COc1ccc(/C=N/Nc2nc(-c3ccc(Cl)cc3)cc(C(F)(F)F)n2)c(OC)c1 | 2.62
CC(Oc1ccc(Cl)cc1Cl)C(=O)Nc1ncccn1 (stereo not shown) | -2.67
Cc1cc(Cl)c(OCCCNCc2ccccc2)c(Br)c1.O=C(O)C(=O)O | -51.8
c1ccc(CC2CCN(Cc3nc(-c4ccccc4)no3)CC2)cc1 | -8.93
O=C(O)c1cnn(-c2ccccc2)c1-n1cccc1 | 9
CCc1ccc(-c2cc3c(=O)n(CC(=O)NCCCN4CCN(CC)CC4)nc(C)n3n2)cc1 | -30
Cn1c(CCN2CCN(c3ccc(F)cc3)CC2)nc2cc(NC(=O)c3ccco3)ccc21 | -63.6
COC1CCN(C(=O)c2ccc(OC3CCN(CCc4ccccc4)CC3)cc2)CC1 | -29.8
COc1ccc(CNCCC(c2ccc(F)cc2)c2ccc(OC(C)C)cc2)cc1OC (stereo not shown) | -73
COc1ccc(CCC(=O)NC2CCCN(Cc3ccc(Cl)cc3)C2)cc1OC (stereo not shown) | -48.2
Cn1c(N2CCOCC2)nc2c1c(=O)n(Cc1ccc(Cl)cc1)c(=O)n2C | -54.5
O=C(O)C1CCCN(S(=O)(=O)c2ccc(-c3ccc(=O)[nH]n3)s2)C1 (stereo not shown) | 16.5
COc1ccc(S(=O)(=O)N(CC(N)=O)C2CCCCC2)cc1Cl | 4.39
Cc1cc(C)n2nc(C(=O)N3CCCC(Nc4ccc(F)c(F)c4)C3)cc2n1 (stereo not shown) | 5.05
Cc1ccc(-c2n[nH]c(=S)n2/N=C/c2ccc(C(=O)O)cc2)cc1 | 3.02
CC(Sc1nnc(C2CCCCC2)n1N)C(=O)NCc1ccc2c(c1)OCO2 (stereo not shown) | 3.2
CN(C1CCCCC1)S(=O)(=O)c1ccccc1 | -7.01
O=S(=O)(NCC(c1cccnc1)N1CCN(c2ccc(F)cc2)CC1)c1ccc(F)cc1 (stereo not shown) | -69
Cc1cc(CN2CCCC(CO)(Cc3cccc(Cl)c3)C2)n[nH]1 (stereo not shown) | -43.2
CCOC(=O)c1sc(NS(=O)(=O)c2cc(C)ccc2C)nc1C | 10.4
Br.CC(C)(C)c1ccc(CN2C3=NCCCN3c3ccccc32)cc1 | -77.6
O=C1CN(C(=O)c2ccccc2F)C(c2ccc(F)cc2)c2cc(F)ccc2N1 (stereo not shown) | -11.7
COc1ccc2c(c1)OC[C@H]1[C@H]2N2C(=O)CN(Cc3ccco3)C(=O)[C@@]2(C)[C@H]1c1ccccc1 | 10.7
N#C/C(=C/c1cccc(C(F)(F)F)c1)c1nc(CCN2C(=O)c3ccccc3C2=O)cs1 | -0.904

SMILES | hERG current change (%, negative = inhibition) at 10uM [%]
O=C(NC(=S)NNC(=O)c1ccccc1O)c1cccc([N+](=O)[O-])c1 | 26.2
COc1ccc(S(=O)(=O)N2CCN(CC(=O)Nc3cc(C(F)(F)F)ccc3Cl)CC2)cc1 | -4.6
CCC/C=C1/CCCOC(C(=O)NCc2cc(C)n(C)n2)(C(F)(F)F)C1 (stereo not shown) | 5.48
O=C1/C(=C/c2ccccc2Cl)N2CCC1CC2 | -14.1
Cc1cc(Nc2ccc(Br)cc2F)n2nc(C)nc2n1 | -21.5
Cc1nc2c([nH]1)C1(CCN(Cc3ccccc3)CC1)C(C#N)=C(N)O2.Cl | -52.5
O=C(CSc1ccc2nnc(-c3ccccn3)n2n1)N1CCOCC1 | -24.5
CC(=O)NN1C(=O)/C(=C\c2ccc(Cl)cc2)SC1=S | 0.662
O=C(OCc1ccccc1)/C(=C/c1cccc(Br)c1)NC(=O)c1ccco1 | -52.5
CSc1ccc(CN(C)C(=O)CSCC(=O)Nc2cc(C)on2)cc1 | 6.59
Cc1ccc(-c2csc(NC(=S)NC(=O)c3cc4ccccc4o3)n2)cc1 | 7.09
CCN(C(=O)COC(=O)CNC(=O)c1ccc(C)s1)c1ccccc1 | 16.5
Cc1ccc(C)c(S(=O)(=O)N2CCN(C(=O)CNC(=O)c3ccc4ccccc4c3)CC2)c1 | -28.1
CC(=O)c1cc(Cc2csc(C(C)=O)c2)cs1 | 2.75
C=CCNC(=O)CSc1nnc(-c2cccs2)o1 | -0.265
Cl.c1ccc2c(c1)nc1n2CCN1CCN1CCCC1 | -3.08
CC(C)N1CCN(CC2COc3ccccc3O2)CC1.Cl (stereo not shown) | -19.4
N#CCSc1nc(-c2ccccc2)nc2ccccc12 | 7.83
Cc1ccc(C)c(Nc2cc(C)nc3ccccc23)c1 | -49.5
CCOCCn1c(=O)c2c(nc3n2CC(C)CN3Cc2ccccc2)n(C)c1=O (stereo not shown) | -49.5
Cc1ccc(C(C)NC(=O)Cc2cccs2)cc1C (stereo not shown) | -44.2
C=CCSc1nc2ccccc2[nH]1 | 25
C=CCOc1ccc(/C=C/C(=O)OCC(=O)N(C)CC(=O)Nc2ccc(F)cc2)cc1 | 7.74
Cc1ccc(Oc2ccc(NC(=O)Cn3ccsc3=N)cc2)cc1.Cl | -45.1
COc1ccc(CCNC(=O)CSc2nnc(-c3ccccc3)c3ccccc23)cc1OC | -20

SMILES | hERG current change (%, negative = inhibition) at 10uM [%]
COc1ccc(S(=O)(=O)N2CCN(CC(=O)Nc3ccc(F)c(F)c3)CC2)cc1 | -66.4
O=C(Nc1ccccc1)OCc1ccccn1 | 10.8
CCOc1cc(CNCCO)cc(Br)c1OCc1ccccc1Cl.Cl | 12.5
COc1nc(-c2ccc(Cl)cc2)nnc1C | 2.25
COc1ccccc1CNS(=O)(=O)c1c(C(=O)N2CCCCC2)c(C)n(C)c1C | 5.51
Cc1ccc(C2(c3noc(CN4CCC(c5ccncc5)CC4)n3)CCCC2)cc1 | -55.5
CCCc1cc(N2CCCC(C(=O)NCc3ccc4c(c3)OCO4)C2)n2ncnc2n1 (stereo not shown) | -78.4
O=C(COC(=O)Cc1ccccc1[N+](=O)[O-])NCc1ccc(Cl)cc1 | -11
CCN1CCN(CC(O)COC(C)C)CC1.Cl (stereo not shown) | 2.08
COc1cc(CN2CCNCC2)cc(OC)c1OC.Cl | 5.64
CCN(CC)C(=O)c1cccc(NC(=O)c2ccc3c(=O)n4c(nc3c2)CCC4)c1 | -10.7
COc1ccc(C2CN(C)CC2C(=O)c2ccc(C)cc2)cc1Cl (stereo not shown) | -63
COc1ccc(NC(=O)NCCN2CCCCC2)cc1 | -10.1
O=C(Nc1ccc(C(=O)N2CCN(c3ccccc3F)CC2)cc1)C1=CSCCO1 | -50.3
CCc1nnc(NC(=O)C(=O)NCCOC(=O)c2ccccc2Cl)s1 | 5.68
COc1ccc(CNC(=O)COc2ccc(F)cc2)cc1 | 2.33
COC(=O)c1ccc(COC(=O)CNC(=O)c2ccco2)cc1 | 17.3
COc1ccc(Cl)cc1C(=O)N1CCN=C1SC | 21.3
Cc1nc(-c2cccnc2)sc1C(=O)N/N=C/c1ccccc1Cl | -75.5
CC1CCc2sc(C(=O)NCC(c3ccco3)N3CCCCC3)cc2C1 (stereo not shown) | -30.8
COc1cccc(CNC(=O)CN2CCC(c3nc4ccc(C)cc4[nH]3)CC2)c1 | -68.4
CCCN(CC(=O)Nc1ccccc1C)C(=O)c1ccc(N2CCOCC2)c([N+](=O)[O-])c1 | -70.3
CCOC(=O)C1CCCN(C(=O)COc2ccccc2O)C1 (stereo not shown) | -1.94
NS(=O)(=O)c1ccc(CNS(=O)(=O)c2ccc3ccccc3c2)cc1 | 1.74
Cc1nc(N)c(C#N)c(-c2ccccc2)c1C | -10.4

Source: PMC4336329 (PLoS ONE, 2015)
